Assays:
Assay in all cases: DAPPL (digital affinity profiling via proximity ligation, sequencing); 10 mM Tris-HCl pH 7.5, 50 mM NaCl, 1 mM DTT, 4% glycerol, room temperature, 30 min; GST-TFs on glutathione beads, 16-mer random dsDNA library, 0.1% formaldehyde crosslink after washing; high values mean tight binding
Details in all cases: protein: recombinant; tags: N-terminal GST; dsDNA, one strand shown
ELK1 = target: T1, ELK1 (Homo sapiens, UniProt P19419 1-428)
T1 sequence: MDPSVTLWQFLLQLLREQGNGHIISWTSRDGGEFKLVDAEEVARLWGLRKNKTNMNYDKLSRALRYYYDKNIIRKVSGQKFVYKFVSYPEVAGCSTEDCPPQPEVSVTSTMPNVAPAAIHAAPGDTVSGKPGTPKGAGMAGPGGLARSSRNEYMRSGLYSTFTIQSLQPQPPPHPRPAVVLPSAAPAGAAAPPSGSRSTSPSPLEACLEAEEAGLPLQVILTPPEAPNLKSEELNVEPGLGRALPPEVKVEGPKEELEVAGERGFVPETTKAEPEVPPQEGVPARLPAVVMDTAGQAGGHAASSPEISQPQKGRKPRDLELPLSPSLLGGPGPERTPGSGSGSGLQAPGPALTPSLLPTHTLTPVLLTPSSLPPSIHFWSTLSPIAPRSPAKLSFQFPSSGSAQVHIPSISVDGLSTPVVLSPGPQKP
Procedure, shortened: (§1)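 Human transcription factors were made in yeast as GST fusions, captured on glutathione beads and barcoded with DNA. With a tag-only sample included, the pool was incubated with 200 nmole of a random double-stranded 16-mer DNA library in Tris/NaCl/DTT/glycerol buffer at room temperature for 30 min, then crosslinked with 0.1% formaldehyde after washing, ligated by proximity, amplified and sequenced. For binding signal, each hexamer's read frequency for a factor is divided by its frequency for the tag-only sample.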

GABPA = target: T2, GABPA (Homo sapiens, UniProt Q06546 1-454)
T2 sequence: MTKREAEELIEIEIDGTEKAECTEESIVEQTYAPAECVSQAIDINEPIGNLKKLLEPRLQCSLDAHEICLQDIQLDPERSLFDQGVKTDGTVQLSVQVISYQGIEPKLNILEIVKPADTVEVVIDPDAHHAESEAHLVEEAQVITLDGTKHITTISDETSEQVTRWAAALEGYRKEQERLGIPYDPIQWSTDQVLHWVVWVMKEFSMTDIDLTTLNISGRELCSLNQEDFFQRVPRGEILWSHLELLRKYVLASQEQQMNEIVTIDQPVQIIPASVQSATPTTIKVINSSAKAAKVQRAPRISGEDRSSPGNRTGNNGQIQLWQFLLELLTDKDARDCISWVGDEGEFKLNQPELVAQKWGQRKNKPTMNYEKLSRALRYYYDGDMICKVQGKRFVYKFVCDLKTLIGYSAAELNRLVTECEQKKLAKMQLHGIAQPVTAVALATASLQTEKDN
Procedure, shortened: as §1

ERG = target: T3, ERG (Homo sapiens, UniProt P11308 1-479)
T3 sequence: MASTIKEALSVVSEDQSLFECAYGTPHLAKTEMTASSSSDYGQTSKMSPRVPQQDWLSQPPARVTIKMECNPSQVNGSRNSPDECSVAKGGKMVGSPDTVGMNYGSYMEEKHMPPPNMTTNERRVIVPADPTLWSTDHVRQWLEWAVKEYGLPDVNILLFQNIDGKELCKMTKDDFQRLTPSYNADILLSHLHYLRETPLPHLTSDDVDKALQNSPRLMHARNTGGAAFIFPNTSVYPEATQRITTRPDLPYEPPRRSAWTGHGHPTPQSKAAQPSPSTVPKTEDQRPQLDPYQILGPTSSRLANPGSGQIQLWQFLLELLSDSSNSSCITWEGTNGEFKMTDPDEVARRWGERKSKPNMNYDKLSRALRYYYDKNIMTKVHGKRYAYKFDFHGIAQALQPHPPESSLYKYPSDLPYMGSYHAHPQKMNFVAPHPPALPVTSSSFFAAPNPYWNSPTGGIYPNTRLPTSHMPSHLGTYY
Procedure, shortened: as §1

ELF1 = ELF1 (Homo sapiens, UniProt P32519 1-619)
Procedure, shortened: as §1

EHF = target: T4, EHF (Homo sapiens, UniProt Q9NZC4 1-300)
T4 sequence: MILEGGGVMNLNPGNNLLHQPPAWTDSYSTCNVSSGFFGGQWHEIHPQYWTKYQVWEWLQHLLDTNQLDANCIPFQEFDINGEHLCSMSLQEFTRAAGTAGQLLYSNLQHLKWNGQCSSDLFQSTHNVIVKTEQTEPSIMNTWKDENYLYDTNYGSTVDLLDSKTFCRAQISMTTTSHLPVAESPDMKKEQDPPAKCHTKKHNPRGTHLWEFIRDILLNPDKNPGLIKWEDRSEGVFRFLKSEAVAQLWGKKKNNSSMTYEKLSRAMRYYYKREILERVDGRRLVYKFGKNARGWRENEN
Procedure, shortened: as §1

SPIB = SPIB (Homo sapiens, UniProt Q01892 1-262)
Procedure, shortened: as §1

SPIC = target: T5, SPIC (Homo sapiens, UniProt Q8N5J4 1-248)
T5 sequence: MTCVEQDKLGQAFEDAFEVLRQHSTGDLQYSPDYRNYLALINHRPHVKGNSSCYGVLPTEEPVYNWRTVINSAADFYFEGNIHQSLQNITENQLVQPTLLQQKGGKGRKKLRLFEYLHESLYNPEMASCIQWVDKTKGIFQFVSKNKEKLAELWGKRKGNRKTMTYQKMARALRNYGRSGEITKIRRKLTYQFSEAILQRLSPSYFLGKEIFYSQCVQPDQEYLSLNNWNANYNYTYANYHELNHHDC
Procedure, shortened: as §1

ELF4 = ELF4 (Homo sapiens, UniProt Q99607 1-663)
Procedure, shortened: as §1

ELK4 = target: T6, ELK4 (Homo sapiens, UniProt P28324-2 1-405)
T6 sequence: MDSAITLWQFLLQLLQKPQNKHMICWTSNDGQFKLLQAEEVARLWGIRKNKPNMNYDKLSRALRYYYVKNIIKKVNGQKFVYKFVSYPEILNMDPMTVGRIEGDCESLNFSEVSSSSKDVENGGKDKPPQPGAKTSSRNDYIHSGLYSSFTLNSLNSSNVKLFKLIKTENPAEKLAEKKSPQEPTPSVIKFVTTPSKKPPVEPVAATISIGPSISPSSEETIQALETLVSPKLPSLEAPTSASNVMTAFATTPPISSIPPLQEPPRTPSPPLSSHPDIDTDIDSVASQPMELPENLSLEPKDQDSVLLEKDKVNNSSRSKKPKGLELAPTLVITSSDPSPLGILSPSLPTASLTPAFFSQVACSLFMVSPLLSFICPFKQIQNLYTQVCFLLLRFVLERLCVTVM
Procedure, shortened: as §1

ETV1 = ETV1 (Homo sapiens, UniProt P50549 1-477)
Procedure, shortened: as §1

ERF = target: T7, ERF (Homo sapiens, UniProt P50548 1-548)
T7 sequence: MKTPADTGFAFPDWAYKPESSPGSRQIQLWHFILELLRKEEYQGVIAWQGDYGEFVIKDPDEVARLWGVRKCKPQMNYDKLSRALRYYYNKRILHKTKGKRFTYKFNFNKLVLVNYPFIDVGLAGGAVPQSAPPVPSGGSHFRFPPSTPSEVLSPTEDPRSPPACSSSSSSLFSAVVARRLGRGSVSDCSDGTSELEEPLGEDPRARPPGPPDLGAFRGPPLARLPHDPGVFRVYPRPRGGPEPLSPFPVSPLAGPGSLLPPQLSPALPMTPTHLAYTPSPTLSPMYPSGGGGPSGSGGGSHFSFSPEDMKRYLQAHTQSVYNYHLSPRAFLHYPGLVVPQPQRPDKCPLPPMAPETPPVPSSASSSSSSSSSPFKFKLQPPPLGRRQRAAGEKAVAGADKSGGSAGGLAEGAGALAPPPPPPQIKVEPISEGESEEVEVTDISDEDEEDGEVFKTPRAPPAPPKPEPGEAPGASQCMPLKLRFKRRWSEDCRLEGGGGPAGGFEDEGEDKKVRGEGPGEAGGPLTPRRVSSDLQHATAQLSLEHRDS
Procedure, shortened: as §1

ETV3L = target: T8, ETV3L (Homo sapiens, UniProt Q6ZN32 1-361)
T8 sequence: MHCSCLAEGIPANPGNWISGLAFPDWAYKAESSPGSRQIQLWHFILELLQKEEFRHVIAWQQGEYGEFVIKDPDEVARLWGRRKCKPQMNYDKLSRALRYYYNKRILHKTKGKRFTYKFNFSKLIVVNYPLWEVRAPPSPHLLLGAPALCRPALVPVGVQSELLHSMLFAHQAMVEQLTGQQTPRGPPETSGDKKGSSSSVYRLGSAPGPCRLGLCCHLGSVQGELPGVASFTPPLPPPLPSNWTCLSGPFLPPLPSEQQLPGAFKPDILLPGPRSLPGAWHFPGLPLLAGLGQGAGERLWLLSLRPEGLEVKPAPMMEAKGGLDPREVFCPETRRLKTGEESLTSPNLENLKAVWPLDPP
Procedure, shortened: as §1

ETS2 = target: T9, ETS2 (Homo sapiens, UniProt P15036 1-469)
T9 sequence: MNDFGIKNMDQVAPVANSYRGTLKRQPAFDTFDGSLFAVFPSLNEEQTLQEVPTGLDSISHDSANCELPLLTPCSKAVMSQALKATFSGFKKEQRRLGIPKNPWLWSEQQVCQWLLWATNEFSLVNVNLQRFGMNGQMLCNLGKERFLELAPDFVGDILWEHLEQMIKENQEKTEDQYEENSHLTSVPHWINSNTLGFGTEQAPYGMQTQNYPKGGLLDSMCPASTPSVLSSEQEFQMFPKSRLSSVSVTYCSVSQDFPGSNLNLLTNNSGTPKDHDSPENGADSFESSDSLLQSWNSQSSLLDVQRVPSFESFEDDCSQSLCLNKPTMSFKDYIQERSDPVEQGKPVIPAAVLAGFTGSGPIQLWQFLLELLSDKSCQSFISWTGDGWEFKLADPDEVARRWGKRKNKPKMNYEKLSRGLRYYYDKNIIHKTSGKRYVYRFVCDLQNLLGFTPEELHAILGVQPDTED
Procedure, shortened: as §1

ETV7 = target: T10, ETV7 (Homo sapiens, UniProt Q9Y603 1-341)
T10 sequence: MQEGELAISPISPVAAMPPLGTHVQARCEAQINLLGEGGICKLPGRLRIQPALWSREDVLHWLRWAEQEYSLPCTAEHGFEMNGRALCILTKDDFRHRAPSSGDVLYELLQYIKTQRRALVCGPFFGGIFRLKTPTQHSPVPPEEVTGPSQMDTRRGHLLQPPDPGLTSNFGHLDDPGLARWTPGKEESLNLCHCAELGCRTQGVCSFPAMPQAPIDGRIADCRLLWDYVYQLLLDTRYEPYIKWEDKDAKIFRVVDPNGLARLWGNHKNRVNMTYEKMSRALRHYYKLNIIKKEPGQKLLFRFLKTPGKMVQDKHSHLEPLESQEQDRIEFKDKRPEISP
Procedure, shortened: as §1

ETV6 = ETV6 (Homo sapiens, UniProt P41212 1-452)
Procedure, shortened: as §1

ELF3 = target: T11, ELF3 (Homo sapiens, UniProt P78545 1-371)
T11 sequence: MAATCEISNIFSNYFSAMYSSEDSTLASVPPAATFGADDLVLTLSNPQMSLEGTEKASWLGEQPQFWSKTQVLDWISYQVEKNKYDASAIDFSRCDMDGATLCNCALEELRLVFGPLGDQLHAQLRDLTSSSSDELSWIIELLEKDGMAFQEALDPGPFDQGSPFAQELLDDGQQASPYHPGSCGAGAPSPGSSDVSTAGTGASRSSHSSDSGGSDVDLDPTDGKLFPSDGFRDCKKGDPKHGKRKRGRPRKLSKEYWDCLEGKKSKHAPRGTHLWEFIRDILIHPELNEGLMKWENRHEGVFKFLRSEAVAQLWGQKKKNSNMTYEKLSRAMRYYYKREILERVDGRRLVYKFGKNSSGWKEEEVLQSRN
Procedure, shortened: as §1

ETV3 = target: T12, ETV3 (Homo sapiens, UniProt P41162-2 1-143)
T12 sequence: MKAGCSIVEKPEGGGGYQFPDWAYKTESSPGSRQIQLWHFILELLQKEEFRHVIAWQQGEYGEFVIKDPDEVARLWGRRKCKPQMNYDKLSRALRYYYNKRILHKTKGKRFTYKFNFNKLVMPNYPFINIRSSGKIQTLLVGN
Procedure, shortened: as §1

Chain of ELF1 (P32519 whole entry): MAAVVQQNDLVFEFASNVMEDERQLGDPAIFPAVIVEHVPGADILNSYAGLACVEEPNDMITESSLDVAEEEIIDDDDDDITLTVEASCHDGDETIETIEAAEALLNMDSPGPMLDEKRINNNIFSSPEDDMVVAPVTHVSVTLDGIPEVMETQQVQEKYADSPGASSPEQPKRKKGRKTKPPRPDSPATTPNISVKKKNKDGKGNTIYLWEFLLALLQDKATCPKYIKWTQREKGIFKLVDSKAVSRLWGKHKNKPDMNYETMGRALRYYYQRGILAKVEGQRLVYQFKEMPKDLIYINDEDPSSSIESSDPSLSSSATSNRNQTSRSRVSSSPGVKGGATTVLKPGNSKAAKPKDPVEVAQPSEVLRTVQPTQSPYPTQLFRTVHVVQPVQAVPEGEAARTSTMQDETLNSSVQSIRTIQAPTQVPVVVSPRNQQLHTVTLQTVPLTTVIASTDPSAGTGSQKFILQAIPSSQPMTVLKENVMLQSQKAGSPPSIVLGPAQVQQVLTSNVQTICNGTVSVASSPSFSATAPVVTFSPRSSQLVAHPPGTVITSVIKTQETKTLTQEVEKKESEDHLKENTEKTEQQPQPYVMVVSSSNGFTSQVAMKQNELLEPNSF
Chain of ETV6 (P41212 whole entry): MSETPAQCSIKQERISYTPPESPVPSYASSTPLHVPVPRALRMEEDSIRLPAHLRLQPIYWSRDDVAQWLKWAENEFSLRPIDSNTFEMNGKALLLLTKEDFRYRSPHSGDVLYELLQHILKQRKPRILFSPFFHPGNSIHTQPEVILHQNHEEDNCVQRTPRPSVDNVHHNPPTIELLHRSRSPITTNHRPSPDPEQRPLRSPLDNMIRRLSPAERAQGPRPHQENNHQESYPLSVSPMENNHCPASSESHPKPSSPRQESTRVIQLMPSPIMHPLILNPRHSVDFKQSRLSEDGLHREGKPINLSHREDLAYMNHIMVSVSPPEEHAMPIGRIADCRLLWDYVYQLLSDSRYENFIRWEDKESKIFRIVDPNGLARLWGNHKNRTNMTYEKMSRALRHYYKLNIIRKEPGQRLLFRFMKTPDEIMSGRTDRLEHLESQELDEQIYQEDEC
Chain of ELF4 (Q99607 whole entry): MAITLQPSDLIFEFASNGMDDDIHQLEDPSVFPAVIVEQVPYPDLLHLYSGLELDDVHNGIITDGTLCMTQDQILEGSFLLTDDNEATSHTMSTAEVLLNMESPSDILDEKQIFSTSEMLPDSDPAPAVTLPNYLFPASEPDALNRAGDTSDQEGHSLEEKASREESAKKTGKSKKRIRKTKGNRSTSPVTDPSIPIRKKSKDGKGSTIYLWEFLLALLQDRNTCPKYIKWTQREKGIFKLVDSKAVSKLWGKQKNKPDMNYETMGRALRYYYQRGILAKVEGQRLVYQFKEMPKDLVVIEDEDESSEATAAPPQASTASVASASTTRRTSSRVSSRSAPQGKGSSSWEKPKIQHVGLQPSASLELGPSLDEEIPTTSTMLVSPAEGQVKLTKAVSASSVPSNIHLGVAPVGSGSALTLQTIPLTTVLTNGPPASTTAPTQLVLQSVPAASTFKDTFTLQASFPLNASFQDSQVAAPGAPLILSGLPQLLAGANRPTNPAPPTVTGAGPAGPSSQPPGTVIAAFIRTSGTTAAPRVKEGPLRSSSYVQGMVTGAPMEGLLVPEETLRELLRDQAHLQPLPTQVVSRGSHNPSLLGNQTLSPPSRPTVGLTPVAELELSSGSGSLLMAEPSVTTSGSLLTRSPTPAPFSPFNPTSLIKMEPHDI
Chain of ETV1 (P50549 whole entry): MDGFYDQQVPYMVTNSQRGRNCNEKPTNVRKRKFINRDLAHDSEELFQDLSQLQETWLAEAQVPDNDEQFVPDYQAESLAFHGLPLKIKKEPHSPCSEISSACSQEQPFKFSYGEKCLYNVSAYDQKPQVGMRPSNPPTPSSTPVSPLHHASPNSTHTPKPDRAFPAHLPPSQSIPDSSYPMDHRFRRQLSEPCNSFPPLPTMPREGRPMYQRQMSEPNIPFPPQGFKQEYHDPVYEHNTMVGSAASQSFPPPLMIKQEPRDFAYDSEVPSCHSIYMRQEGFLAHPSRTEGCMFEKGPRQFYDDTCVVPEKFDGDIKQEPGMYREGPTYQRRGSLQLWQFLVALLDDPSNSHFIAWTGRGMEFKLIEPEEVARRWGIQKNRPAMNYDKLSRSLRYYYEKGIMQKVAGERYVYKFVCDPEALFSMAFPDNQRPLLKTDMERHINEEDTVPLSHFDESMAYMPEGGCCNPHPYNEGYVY
Chain of SPIB (Q01892 whole entry): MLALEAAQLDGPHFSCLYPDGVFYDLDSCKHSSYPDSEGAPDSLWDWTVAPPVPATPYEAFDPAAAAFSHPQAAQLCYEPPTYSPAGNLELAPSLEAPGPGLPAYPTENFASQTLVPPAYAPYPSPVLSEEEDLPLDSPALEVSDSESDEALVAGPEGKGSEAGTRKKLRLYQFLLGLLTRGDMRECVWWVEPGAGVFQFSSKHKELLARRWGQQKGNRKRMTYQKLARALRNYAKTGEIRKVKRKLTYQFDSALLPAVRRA

For GTTCGC, the binding signal (ELK1) was 1.08 fold enrichment (6-mer frequency, TF over GST control), the binding signal (GABPA) was 1.03 fold enrichment (6-mer frequency, TF over GST control) and the binding signal (ERG) was 1.04 fold enrichment (6-mer frequency, TF over GST control). For the same sequence, the binding signal (ELF1) was 1.02 fold enrichment (6-mer frequency, TF over GST control), the binding signal (EHF) was 1.05 fold enrichment (6-mer frequency, TF over GST control) and the binding signal (SPIB) was 1.11 fold enrichment (6-mer frequency, TF over GST control). The binding signal (SPIC) was 1.17 fold enrichment (6-mer frequency, TF over GST control), the binding signal (ELF4) was 1.1 fold enrichment (6-mer frequency, TF over GST control) and the binding signal (ELK4) was 1.16 fold enrichment (6-mer frequency, TF over GST control). For the same sequence, the binding signal (ETV1) was 1.14 fold enrichment (6-mer frequency, TF over GST control), the binding signal (ERF) was 1.18 fold enrichment (6-mer frequency, TF over GST control) and the binding signal (ETV3L) was 1.07 fold enrichment (6-mer frequency, TF over GST control). The binding signal (ETS2) was 1 fold enrichment (6-mer frequency, TF over GST control), the binding signal (ETV7) was 1.02 fold enrichment (6-mer frequency, TF over GST control) and the binding signal (ETV6) was 1.07 fold enrichment (6-mer frequency, TF over GST control).

With GCCCGA the binding signal (ELK1) was 1.01 fold enrichment (6-mer frequency, TF over GST control), the binding signal (GABPA) was 1.02 fold enrichment (6-mer frequency, TF over GST control) and the binding signal (ERG) was 1.01 fold enrichment (6-mer frequency, TF over GST control). The binding signal (ELF1) was 1.14 fold enrichment (6-mer frequency, TF over GST control), the binding signal (SPIC) was 1.11 fold enrichment (6-mer frequency, TF over GST control) and the binding signal (ELF4) was 1.02 fold enrichment (6-mer frequency, TF over GST control). For the same sequence, the binding signal (ELK4) was 1.1 fold enrichment (6-mer frequency, TF over GST control), the binding signal (ELF3) was 1.21 fold enrichment (6-mer frequency, TF over GST control) and the binding signal (ERF) was 1.05 fold enrichment (6-mer frequency, TF over GST control). For the same sequence, the binding signal (ETV3L) was 1.01 fold enrichment (6-mer frequency, TF over GST control), the binding signal (ETS2) was 1.08 fold enrichment (6-mer frequency, TF over GST control) and the binding signal (ETV3) was 1.04 fold enrichment (6-mer frequency, TF over GST control). For the same sequence, the binding signal (ETV6) was 1.07 fold enrichment (6-mer frequency, TF over GST control).
